Compound activity: PubChem BioAssay, several laboratories
The list is not random: actives were taken first. Their share in the collection is about 4.8%.
Calb FLC = C. albicans growth modulation with fluconazole; C. albicans CaCi-2 (fluconazole-resistant clinical isolate) + fluconazole, Alamar Blue growth, 48 h; growth inhibition, % (test concentration not listed); 0.57% of 300,000 active;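 active = growth inhibition above about 58% in most replicates, limit read from the data, passing the limit was not always enough; inconclusive = exactly half the replicates above a set limit; inactive = most replicates below a set limit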;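 also: all wells also contain fluconazole at 8 µg/ml as a sub-toxic cotreatment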
Beta cell apopt = beta cell apoptosis inhibition. INS-1E cytokine-induced death, ATP luminescence, 48 h; percent of positive-control rescue, neutral wells zero. protection from apoptosis, % (test concentration not listed). 0.8% of 300,000 active;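 active = Every replicate reaches about 75%, or at least half do and their mean reaches it too, limit read from the data; inconclusive = At least half of replicates reach the limit but their mean does not; inactive = Under half of replicates reach the limit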;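 also: higher means more ATP so stronger rescue from cytokine killing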
CSC inhib = blocks cancer stem cells; AID 2717; cancer stem cell-like cells viability, luminescence; 1.1% of 300,000 active; inhibition, % at 7.5 µM; in the data active = inhibition above about 75%; inconclusive = no clear call, values can overlap the other calls; tested in HMLE shEcad cells
Mdm2-MdmX inh = disrupts the human Mdm2-MdmX interaction; 3% of 330,000 active; inhibition, % at 8 µM; SaOS-2 split-luciferase Mdm2/MdmX complementation, luminescence; O15151+Q00987;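 active = inhibition of at least 50% at 8 µM in the primary screen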
MPTP inh = inhibitors of mitochondrial permeability transition pore. isolated mouse mitochondria, Ca2+ swelling absorbance, 30 min. inhibition, % at 10 µM. 1.4% of 360,000 active. AID 602449;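 active = inhibition of 50% or more, scaled per plate between neutral and stimulator controls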
Large screens that a line does not name were inactive.

O=C(NCc1cccc(C(F)(F)F)c1)c1cc(Cl)ccc1Cl	none
CCOc1cc(/C=C2\SC(=S)N(NS(=O)(=O)c3ccccc3)C2=O)ccc1O	Calb FLC 88
NC(c1ccccc1)c1csc(NC(=O)Nc2cccc(Cl)c2)n1 (stereo unspecified)	none (no result: Calb FLC, Beta cell apopt, CSC inhib, Mdm2-MdmX inh)
COc1ccc(-c2nc(-c3ccc(Br)o3)no2)cc1OC	none
Cc1c(C(=O)NN2CCCCC2)nn(-c2ccc(Cl)cc2Cl)c1-c1ccc(I)cc1	CSC inhib 101 (no result: Calb FLC, Mdm2-MdmX inh, MPTP inh)
O=C(CN(C(=O)CCC(=O)Nc1ccccn1)c1ccc(F)cc1)NCc1ccc(F)cc1	none
COc1ccc(NC(=O)C2(C)Cc3c(-c4ccc(N(C)C)cc4)ccnc3O2)cc1 (stereo unspecified)	none (no result: Calb FLC, Beta cell apopt, CSC inhib, Mdm2-MdmX inh)
CCOc1ccc(/C=C/C2=CC(C)(C)NC(=S)N2)cc1	Calb FLC 110 (no result: CSC inhib)
Cc1cc(C)nc(-n2nc(C)cc2Nc2ccccc2)n1	Beta cell apopt 84.6
CC1(C(=O)NCC2CCOCC2)Cc2c(-c3cccc(C(F)(F)F)c3)ccnc2O1 (stereo unspecified)	none (no result: Calb FLC, Beta cell apopt, CSC inhib, Mdm2-MdmX inh)
CS(=O)(=O)c1nc(-c2ccccc2)cc(C(F)(F)F)n1	Beta cell apopt 108, CSC inhib 107
O=C(COS(=O)c1ccccc1)Nc1cc(Cl)ccc1N1CCOCC1 (stereo unspecified)	Calb FLC 64.3
COc1ccc(OCc2nnc(SCC(=O)Nc3ccccc3Cl)o2)cc1	none
CCN1CCN(C(=O)c2ccc(CSc3ccc(C)cc3)cc2)CC1	Calb FLC 98.1, CSC inhib 154.9
COc1cccc(Nc2nc(-c3cccs3)nc3ccccc23)c1	CSC inhib 89
O=C(/C=C/c1ccccc1Cl)c1ccccc(=O)c1O	CSC inhib 107.7 (no result: Mdm2-MdmX inh)
COc1ccc(CNC(=S)Nc2cccc(F)c2)cc1	none
O=[N+]([O-])c1ccc(S(=O)(=O)Nc2ccc(-c3csc(-c4ccccc4)n3)cc2)cc1	CSC inhib 100.3 (no result: MPTP inh)
Cc1cccc(C)c1C(O)c1ncc(-c2cccc3ccccc23)[nH]1 (stereo unspecified)	none (no result: Calb FLC, Beta cell apopt, CSC inhib, Mdm2-MdmX inh)
Cc1cc(Nc2nc(Cl)c(Cl)cc2Cl)n(-c2ccccc2)n1	CSC inhib 99.4
Fc1cccc(-c2cc3nc4c(c(NCc5ccco5)n3n2)CCCC4)c1	CSC inhib 93.3
O=C(OC[C@H]1O[C@@H](OC(=O)c2cc(O)c(O)c(OC(=O)c3cc(O)c(O)c(O)c3)c2)[C@H](OC(=O)c2cc(O)c(O)c(OC(=O)c3cc(O)c(O)c(O)c3)c2)[C@@H](OC(=O)c2cc(O)c(O)c(OC(=O)c3cc(O)c(O)c(O)c3)c2)[C@@H]1OC(=O)c1cc(O)c(O)c(OC(=O)c2cc(O)c(O)c(O)c2)c1)c1cc(O)c(O)c(OC(=O)c2cc(O)c(O)c(O)c2)c1	CSC inhib 90 (no result: Calb FLC, Mdm2-MdmX inh, MPTP inh)
CCN(CC)c1ccc(/C=C/C(=O)c2cccnc2)cc1	Calb FLC 93
CN1CCN(C2=C(NS(=O)(=O)c3cccs3)C(=O)c3ccccc3C2=O)CC1	Beta cell apopt 92.8
CCSc1nnc(-c2ccc(C)cc2)c2ccccc12	Calb FLC 93
CCN1CCN(C2=C(NS(=O)(=O)c3ccccc3)C(=O)c3ccccc3C2=O)CC1	Beta cell apopt 81.7
CCCc1c(-c2ccc(F)cc2)ncn1Cc1ccccc1OC	none (no result: Calb FLC, Beta cell apopt, CSC inhib, Mdm2-MdmX inh)
Cc1c(O)cc2c(c1O)C(=O)CC(c1ccccc1)O2 (stereo unspecified)	CSC inhib 77
COc1ccccc1C(=O)NCC(c1cccs1)N1CCc2ccccc21 (stereo unspecified)	none
CCN(CC)C(=O)C1=C(C)N(CCCN2CCCC2=O)C(=O)C(CC(=O)NC(c2ccccc2)c2ccccc2)C1 (stereo unspecified)	none (no result: Calb FLC, Beta cell apopt, CSC inhib, Mdm2-MdmX inh)
CSc1nn2c(C(F)(F)F)cc(C(F)(F)F)nc2c1C(=O)O	Calb FLC 112.1
COc1ccc([N+](=O)[O-])cc1NS(=O)(=O)c1ccccc1	none
C[C@H](NC(=O)C1CCN(S(=O)(=O)c2ccccc2)CC1)C(=O)NC1CC1	none (no result: Calb FLC, Beta cell apopt, CSC inhib, Mdm2-MdmX inh)
FC(F)(F)c1ccc(CN2C[C@@H]3C(c4ccccc4)C4(c5cccnc5)CC3(C4)[C@H]2c2ccccc2)cc1 (stereo partly specified)	none
Cn1c(N)c(C#N)c(-c2ccccc2)c(C#N)c1=O	none (no result: Calb FLC, Beta cell apopt, CSC inhib, Mdm2-MdmX inh)
CC(C)CC(c1nnnn1Cc1ccco1)N1CCN(c2cccc(Cl)c2)CC1 (stereo unspecified)	CSC inhib 109.6
O=C(O)c1cc(S(=O)(=O)O)cc(Nc2c3ccccc3nc3ccccc23)c1O	none
COc1cccc(Nc2nc(N)nc(CCl)n2)c1	none
O=C(CN1C(=O)S/C(=C/c2cccnc2)C1=O)N1CCOCC1	none
O=C(Nc1nc(-c2cccs2)cs1)c1ccc([N+](=O)[O-])o1	CSC inhib 90.2 (no result: Calb FLC)
C/C(=N\Nc1nc2ccccc2s1)c1ccc(Br)s1	Beta cell apopt 90, CSC inhib 84
Cc1nnc(-c2ccc(Oc3ccc(Br)cc3)c([N+](=O)[O-])c2)o1	CSC inhib 139
CC(=O)Nc1ccc(S(=O)(=O)N[C@@H](C)C(=O)N2CCN(c3ccccn3)CC2)cc1	none
CCOC(=O)C1=C(Nc2ccc(OC)cc2)C(N)=NC1=N	none (no result: Calb FLC, Beta cell apopt, CSC inhib, Mdm2-MdmX inh)
CN(CC(=O)Nc1cccc(F)c1)C(=O)CSc1ccccc1	none
CCOC(=O)c1ccc(Nc2ccc(C(C)=O)cc2)cc1	none (no result: Calb FLC, Beta cell apopt, CSC inhib, Mdm2-MdmX inh)
O=C(Nc1ccc(Nc2ccccc2)cc1)c1ccc(Cl)cc1	none
O=C(CN1C(=O)NC(Cc2c[nH]c3ccccc23)C1=O)Nc1ccc(F)cc1F (stereo unspecified)	none (no result: Calb FLC)
Cc1cc(C(=O)NNc2ccc(F)cc2F)no1	Calb FLC inconclusive, CSC inhib 75
O=C(NNc1ccccc1)C(=O)NNS(=O)(=O)c1ccc([N+](=O)[O-])cc1	CSC inhib 92
COc1ccc(N2CCN(C(CNC(=O)C(=O)NC3CCCC3)c3ccco3)CC2)cc1 (stereo unspecified)	none
O=C(NNC(=O)c1cc2cc(Br)ccc2oc1=O)c1ccc(O)cc1O	CSC inhib 77
NC(=O)C1CCN(C2=C(Cl)C(=O)c3ccccc3C2=O)CC1	CSC inhib 85.3
CCOc1ccc(/C=N/N(C)c2ccccc2)cc1OC	none (no result: CSC inhib)
O=c1c(Cl)c2oc3ccccc3nc-2c2ccccc12	Beta cell apopt 85.5
C/C(NC(=O)c1cccc(F)c1)=C1/C(=O)C[C@@H]2[C@H]1C2(C)C	CSC inhib 92
Cc1cccc(C(=O)NNC(=S)NC(=O)c2cccs2)c1	Calb FLC 102 (no result: Beta cell apopt)
CCCc1nc2ccccc2c(C(=O)OCC(=O)N2CCc3ccccc32)c1CC	CSC inhib 82.7
C[C@@H]1Cc2[nH][nH]c(=O)c2[C@H](C)O1	none (no result: Calb FLC, Beta cell apopt, CSC inhib, Mdm2-MdmX inh)
COc1ccc(-c2ccc(C(=O)NC3CCCCC3)c3occc23)c(C)c1	none (no result: Calb FLC, Beta cell apopt, CSC inhib, Mdm2-MdmX inh)
Cc1ccc(C)c(OCCC(=O)Nc2cccc(S(=O)(=O)NC3=NCCCCC3)c2)c1	none (no result: Calb FLC)
O=C(CCN1CCOCC1)NNC(=O)Nc1cccc(C(F)(F)F)c1	none
Cc1ccc2c(c1)N(C(=O)CCC(=O)NCCCN1CCC(Cc3ccccc3)CC1)CCO2	Beta cell apopt 99.4
CCOC(=O)c1c(C)oc2cc(Cl)c(O)c(CN(C)C)c12	none
O=C(C[C@@H]1CC[C@@H](NC(=O)Nc2cccc(F)c2)[C@@H](CO)O1)NCC1CCCCC1	none (no result: Calb FLC, Beta cell apopt, CSC inhib, Mdm2-MdmX inh)
COc1ccc(C(=O)N(CN2CCCC2=O)c2ccc(C)cc2)cc1	Calb FLC 103.1
Cc1ccc2c(c1)[C@@H]1[C@H](CO2)[C@H](c2ccccc2)[C@@]2(C)C(=O)N[C@H](C)C(=O)N12	none (no result: Calb FLC)
CCOC(=O)C1(CCOc2ccccc2)CCN(Cc2ccc(NC(C)=O)cc2)CC1	none
CCc1ccc(OCc2n[nH]c(=S)n2C(C)CCCC(C)C)cc1 (stereo unspecified)	CSC inhib 118.3
COc1ccc(N2C(=O)CC(c3cc(OC)c(OC)c(OC)c3)CC2=O)cc1	none
O=C(Cc1ncc(C(F)(F)F)cc1Cl)NNc1cccc(F)n1	none
